Data reported in PubChem BioAssay (Tox21).
Inconclusive results are not listed. The source made the active and inactive calls. Unless noted, the call rests on the fitted dose curve; in most records, active means well fitted curve in the direction sought with a large enough effect in the repeat runs; inconclusive means weak or mixed curves; inactive means no such curve, though single readings can be large; an effect the other way counts as inactive or inconclusive.

Assays:
[1] = qHTS assay for small molecule agonists of the p53 signaling pathway (AID 651631; calls by dose curve; further: nearly all actives have a fitted effect of over 15% in size)
Method in brief: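 HCT-116 p53RE-bla reporter line, 16 h compound treatment at 37 °C, then fluorescence after 2 h with B/G FRET substrate.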

[2] = qHTS assay for small molecules that induce genotoxicity in human embryonic kidney cells expressing luciferase-tagged ATAD5 (AID 651632); further: nearly all actives have a fitted effect of over 15% in size
Method in brief: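 HEK293T cells carrying a luciferase reporter tagged to ATAD5 were exposed to compound or DMSO vehicle for 16 hr at 37C, 5% CO2. Amplite was added, and after 30 min at room temperature luciferase activity was read as a marker of ATAD5 induction.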

[3] = qHTS assay for small molecule agonists of the p53 signaling pathway - cell viability (AID 651633; calls by dose curve;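 further: p53RE-bla HCT reporter cells with a stable beta-lactamase p53 reporter; series mostly up to about 83 µM; nearly all actives have a fitted effect of over 30% in size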)
Method in brief: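 p53RE-bla cells were treated with compound for 16 hours at 37 C. Cytotoxicity was then measured as CellTiter-Glo luminescence after 30 min at room temperature.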

[4] = qHTS assay for small molecules that induce genotoxicity in human embryonic kidney cells expressing luciferase-tagged ATAD5 - cell viability (AID 651634; calls by dose curve; further: nearly all actives have a fitted effect of over 25% in size)
Method in brief: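 HEK293T cells expressing luciferase-tagged ATAD5 were exposed to compound or DMSO for 15.5 hr at 37C, 5% CO2. Viability was then read as live-cell protease activity by CellTiter-Fluor fluorescence after 30 min at 37C.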

[5] = qHTS assay for small molecule disruptors of the mitochondrial membrane potential - cell viability (AID 720634; calls by dose curve;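 further: human HepG2 liver cancer cells; series mostly up to about 83 µM; nearly all actives have a fitted effect of over 20% in size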)
Method in brief: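 HepG2 cells seeded overnight at 37 C, then exposed to compound or DMSO for 1 hr at 37 C, 5% CO2. m-MPI dye added, then CellTiter-Glo for 30 min at room temperature; viability read as ATP luminescence.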

[6] = qHTS assay for small molecule disruptors of the mitochondrial membrane potential (AID 720635); further: potency means the concentration at half of the fitted maximal effect
Method in brief: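 HepG2 cells exposed to compound 1 hr at 37C, then Mito-MPS dye 30 min. Ratio read of aggregate (540/590 nm) versus monomer (490/535 nm) fluorescence.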

[7] = qHTS assay to test for compound auto fluorescence at 590 nm (red) in HepG2 cells (AID 720674)
Method in brief: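 Fluorescence at 590 nm emission following 540 nm excitation was recorded from HepG2 wells one hour after compound transfer, with DMSO-only wells as vehicle and Rose Bengal sodium equivalency as the scale.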

[8] = qHTS assay to test for compound auto fluorescence at 535 nm (green) in HepG2 cells (AID 720675)
[9] = qHTS assay to test for compound auto fluorescence at 460 nm (blue) in HEK293 cells (AID 720678)
Method in brief: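 Auto fluorescence in the blue band was quantified as triamterene equivalency. HEK293 cells were seeded at 2,000/well, dosed after a 4-5 hr attachment, and kept overnight at 37C before the 405/460 nm reading.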

[10] = qHTS assay to test for compound auto fluorescence at 590 nm (red) in HEK293 cells (AID 720679)
Method in brief: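 Autofluorescence equivalency to Rose Bengal sodium, 540/590nm, in HEK293 cells exposed overnight to 23 nL compound per well.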

[11] = qHTS assay to test for compound auto fluorescence at 535 nm (green) in HEK293 cells (AID 720680)
[12] = qHTS assay to test for compound auto fluorescence at 535 nm (green) in HEK293 cell free culture (AID 720682)
Method in brief: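 Steps: dispense DMEM/10% FBS into empty wells; pin in compound or DMSO; measure fluorescence at 485/535 nm. Values are fluorescein equivalents.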

[13] = qHTS assay to test for compound auto fluorescence at 590 nm (red) in HEK293 cell free culture (AID 720683)
Method in brief: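 Cell-free wells of DMEM with 10% FBS received compound, and intrinsic fluorescence was read at excitation/emission 540/590 nm. Values expressed as equivalence to Rose Bengal sodium.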

[14] = qHTS assay to test for compound auto fluorescence at 590 nm (red) in HepG2 cell free culture (AID 720684)
Method in brief: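 Compounds are added to culture medium (MEM, 10% FBS) lacking cells, then fluorescence is read at excitation 540 nm, emission 590 nm, with Rose Bengal sodium as the equivalency standard.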

[15] = qHTS assay to test for compound auto fluorescence at 460 nm (blue) in HepG2 cell free culture (AID 720685); further: potency means the concentration at half of the fitted maximal effect
Method in brief: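 Compound (23 nL) or DMSO pinned into cell-free MEM with 10% FBS; blue fluorescence read at 405/460 nm excitation/emission, expressed as auto-fluorescence equivalency to triamterene.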

[16] = qHTS assay to test for compound auto fluorescence at 535 nm (green) in HepG2 cell free culture (AID 720686)
[17] = qHTS assay to test for compound auto fluorescence at 460 nm (blue) in HepG2 cells (AID 720687)
Method in brief: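 HepG2 cells in MEM with 10% FBS, attached overnight at 37 C, were exposed to compound or DMSO for 1 hr at 37 C, 5% CO2. Blue fluorescence was read at 405/460 nm, with triamterene as reference fluorophore.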

[18] = qHTS assay to test for compound auto fluorescence at 460 nm (blue) in HEK293 cell free culture (AID 720681); further: potency means the concentration at half of the fitted maximal effect
Method in brief: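 Compounds were added to cell-free DMEM with 10% FBS and fluorescence read directly. The blue channel used 405 nm excitation and 460 nm emission, with triamterene as the reference fluorophore.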

[19] = molecular target: Glucocorticoid receptor (Homo sapiens) (UniProt P04150); test: qHTS assay to identify small molecule agonists of the glucocorticoid receptor (GR) signaling pathway (AID 720691; active means well fitted activation curve with a large enough effect in the signal ratio in the repeat runs, not every such curve was filed as active; the % refers to the signal ratio)
Sequence of Glucocorticoid receptor (Homo sapiens) (P04150 whole entry, looked up): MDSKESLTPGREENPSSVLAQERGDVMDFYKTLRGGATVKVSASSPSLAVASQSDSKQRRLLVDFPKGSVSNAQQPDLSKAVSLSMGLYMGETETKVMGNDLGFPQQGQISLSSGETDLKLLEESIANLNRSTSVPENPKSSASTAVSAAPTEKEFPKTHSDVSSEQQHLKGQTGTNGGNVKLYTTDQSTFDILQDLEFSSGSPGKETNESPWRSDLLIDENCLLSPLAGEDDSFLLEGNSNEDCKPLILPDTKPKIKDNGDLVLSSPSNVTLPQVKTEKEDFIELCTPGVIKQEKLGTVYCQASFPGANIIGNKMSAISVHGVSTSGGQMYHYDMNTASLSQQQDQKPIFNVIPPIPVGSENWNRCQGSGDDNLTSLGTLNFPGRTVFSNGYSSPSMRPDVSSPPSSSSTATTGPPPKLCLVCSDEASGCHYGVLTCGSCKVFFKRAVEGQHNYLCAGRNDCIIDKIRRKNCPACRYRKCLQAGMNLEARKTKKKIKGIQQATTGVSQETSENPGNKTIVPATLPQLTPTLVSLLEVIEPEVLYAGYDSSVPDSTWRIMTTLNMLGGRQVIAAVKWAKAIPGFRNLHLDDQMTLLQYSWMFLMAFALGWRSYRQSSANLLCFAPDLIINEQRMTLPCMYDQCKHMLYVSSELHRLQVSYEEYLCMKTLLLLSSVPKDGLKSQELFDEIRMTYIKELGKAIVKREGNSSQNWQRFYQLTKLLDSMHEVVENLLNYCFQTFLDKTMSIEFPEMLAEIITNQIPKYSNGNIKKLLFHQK
Method in brief: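 GR-bla HeLa cells (beta-lactamase reporter under glucocorticoid response element) were plated 4 h at 37 C/5% CO2, given compounds in DMSO, and incubated 18 h at 37 C. LiveBLAzer B/G FRET substrate was added for 2 h at room temperature, then fluorescence intensity read.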

[20] = molecular target: Glucocorticoid receptor (Homo sapiens) (UniProt P04150); test: qHTS assay to identify small molecule antagonists of the glucocorticoid receptor (GR) signaling pathway (AID 720692; active means well fitted inhibition curve with a large enough effect in the signal ratio in the repeat runs, not every such curve was filed as active; the % refers to the signal ratio)
Method in brief: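 GR-bla HeLa cells (beta-lactamase reporter under glucocorticoid response element) were pre-plated 4 h at 37 C, treated with compounds plus 5 nM dexamethasone (final) for 18 h, then read by LiveBLAzer B/G FRET fluorescence after 2 h.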

Measured: Potency
Tags describe the fitted curve by direction and shape or compound fluorescence and quenching.

C=CCn1c(=O)n([C@@H]2O[C@H](CO)[C@@H](O)[C@H]2O)c2nc(N)[nH]c(=O)c21
not listed: [18] | [19] | [20]
inactive: all other assays above

NC(CS)C(=O)O (stereo unspecified)
not listed: [19] | [20]
inactive: all other assays above

O=S(=O)(O)c1ccccc1O
not listed: [9]
inactive: all other assays above

C=C(C)C1CC=C(C)C(O)C1 (stereo unspecified)
not listed: [20]
inactive: all other assays above

CC(C)(O)C(=O)c1ccc(OCCO)cc1
not listed: [11] | [14]
inactive: all other assays above

CCCCCCC(CCCCCCCCCCC(=O)OCC(COC(C)=O)OC(C)=O)OC(C)=O (stereo unspecified)
not listed: [20]
inactive: all other assays above

CCO[Si](C)(OCC)OCC
not listed: [20]
inactive: all other assays above

Nc1ccc2cc(S(=O)(=O)O)ccc2c1
active: [18] 31.6 µM | [15] 31.6 µM [fluorescent]
not listed: [9] | [17]
inactive: all other assays above

CC(C)[N+](C)(C)CC(O)COc1cccc2ccccc12 (stereo unspecified)
not listed: [9] | [14] | [17] | [18]
inactive: all other assays above

CC(C)c1cccc(O)c1
active: [6] 64.4 µM
not listed: [11]
inactive: all other assays above

CC(=O)N[C@@H](CCC(N)=O)C(=O)O
inactive: all assays above

CC(C)N1C(=O)c2ccccc2C1=O
not listed: [6] | [19] | [20]
inactive: all other assays above

COc1cc(C(=O)N2CCOCC2)cc(OC)c1OC
inactive: all assays above

CCCCCCC(=O)OCC
not listed: [6] | [19] | [20]
inactive: all other assays above
